An excerpt weighted towards active compounds, which were near 4.6% of everything screened.
D1 ag – agonists of human D1 dopamine receptor. HEK293 T-REx D1 cells, calcium flux, agonist mode. P21728. activation, % at 2 µM. 360,000 compounds, 1% hits. AID 504660; further: 0% is about no effect
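Tetracycline-induced HEK293 TREx D1 cells, force-coupled to calcium signalling, were dye-loaded with a no-wash calcium kit. Compound was pin-added after a 10 s baseline. Fluorescence was read kinetically at 1 cycle/s for 180 s, with calcium rises flagged as agonism.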
D1 antag – antagonists of human D1 dopamine receptor. HEK293 TREx D1 cells, calcium flux, dopamine EC80; hits give low values. activity change, negative = inhibition, % at 10 µM. P21728. 360,000 compounds, 3.2% hits; in the data active means activity change below about -30%; further: on the % scale 0 is the no-effect control and ±100 the full control effect
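Kinetic fluorescence of a calcium dye serves as the read-out. D1-expressing Hek293 Trex cells, induced overnight at 30 C, are exposed to compound for 180 s before an EC80 dopamine addition, then read 180 s further.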
D1 PAM – enhances dopamine response at the human D1 receptor; P21728; 360,000 compounds, 0.036% hits; HEK293 TREx D1 cells, calcium flux, dopamine EC20 potentiation; potentiation, % at 10 µM; AID 504651; in the data active means potentiation above about 30%; further: 0% is about no effect
TRHR enhancer – allosteric enhancers of human TRH receptor. P34981. TRHR cells, fluo-8 calcium fluorescence, EC20 TRH enhancement. enhancement, % at 2 µM. 360,000 compounds, 0.66% hits; in the data active means enhancement above about 30%; further: 0% is about no effect
Target sequence (P34981 whole entry, looked up): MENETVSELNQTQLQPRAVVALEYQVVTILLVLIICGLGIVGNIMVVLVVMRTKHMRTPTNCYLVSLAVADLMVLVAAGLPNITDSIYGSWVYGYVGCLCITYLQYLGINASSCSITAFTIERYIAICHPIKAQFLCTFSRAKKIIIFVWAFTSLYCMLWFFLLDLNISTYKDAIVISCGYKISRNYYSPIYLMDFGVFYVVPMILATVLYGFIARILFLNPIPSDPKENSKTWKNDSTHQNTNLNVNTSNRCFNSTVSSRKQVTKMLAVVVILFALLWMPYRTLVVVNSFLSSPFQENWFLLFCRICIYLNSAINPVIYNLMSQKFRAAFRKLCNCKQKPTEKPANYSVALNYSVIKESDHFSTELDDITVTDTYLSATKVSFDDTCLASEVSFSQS
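Enhancer read-out: after compound pinning and an initial kinetic agonist-mode read, an EC20 of TRH (10 nM final) was injected and fluo-8 calcium signal (Ex 480/Em 530) followed at 1 s/cycle for 100 cycles in TRHR-expressing cells.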
TRHR ag – activates the human TRH receptor; P34981; TRHR cells, calcium flux fluo-8, FDSS agonist mode; activation, % at 2 µM; 360,000 compounds, 0.18% hits; AID 493084; further: 0% is about no effect
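Read-out: compound-evoked intracellular calcium rise in TRHR cells, fluo-8 dye, kinetic FDSS fluorescence at 1 s/cycle following a 10-cycle baseline. Cells cultured overnight before dye loading (30 min–1.5 h, RT).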
* = called active by the depositor; ! = repeats disagree. Unless noted, no stated cut-off is given here; in the data, active means activation above about 30%; inactive means the rest.

SMILES	D1 ag	D1 antag	D1 PAM	TRHR enhancer	TRHR ag
Cc1cc(OCC(=O)OCC(=O)N2CCc3ccccc3C2)ccc1Cl	13	-43*	-8	-1	0
CC(C)N1CCc2c(sc(NC(=O)c3ccco3)c2C(N)=O)C1	11	-3	-1	2	4
COc1ccc(C(=O)Oc2ccc(/C=N/O)cc2)cc1	3	-35*	-3	7	0
Cc1ccc(Cn2c(=O)n(Cc3ccccc3)c(=O)c3oc4ccccc4c32)cc1	2	10	-4	36*	0
O=C(Nc1ccccc1Cl)c1ccc(F)c(S(=O)(=O)NCc2ccc(Cl)c(Cl)c2)c1	1	-7	1	2	1
Cc1nn(C)cc1C=NCCOCc1ccccc1	1	-32*	-6	-4	0
Cc1ccc(CC(=O)Nc2ccc(F)c([N+](=O)[O-])c2)cc1	9	-43*	-9	-4	-1
CC1CCN(S(=O)(=O)c2ccc3c(c2)N(CC(=O)NC(C)(C)C)C(=O)CS3)CC1	3	16	-3	5	0
Cc1ccccc1OCC(=O)Nc1sc2c(c1C(=O)OC(C)C)CCCC2	45*	4	2	4	-1
O=C(N/N=C/c1cccc(O)c1)N/N=C/c1cccc(O)c1	1	-8	10	11	0
O=C(Nc1ccc(S(=O)(=O)NCc2ccccc2)cc1)c1ccccc1[N+](=O)[O-]	16	-72*	-7	1	2
CN(C)S(=O)(=O)n1cc(/C=C(\NC(=O)c2ccccc2F)C(=O)NCCCn2ccnc2)c2ccccc21	3	-38*!	11	-14	1
COc1ccc(NC(=O)C2CCCN(S(=O)(=O)c3c(C)[nH]c(=O)[nH]c3=O)C2)cc1 (centres undefined)	0	-31*!	-4	-4	1
COc1ccccc1N(CC(=O)NCCSc1ccccc1)S(=O)(=O)c1ccc(C)cc1	31*	-17	1	-6	0
CCOc1cc2c(cc1C=O)OC(C)C2 (centres undefined)	2	2	4	8	0
Cc1cc(NCc2ccccc2)nc(N2CCOCC2)n1	2	-91*	-7	-1	0
Cc1ccccc1NC(=O)CSc1ncc2c(n1)-c1ccccc1N(C)S2(=O)=O	1	-2	3	1	0
CCOC(=O)C(C)Oc1ccc2c(CC)cc(=O)oc2c1C (centres undefined)	1	6	-3	-4	-1
Cc1[nH]c2ccccc2c1/C=N/Nc1ccc(F)cc1F	0	-6	-2	5	1
O=C(CN1C(=O)c2ccc([N+](=O)[O-])cc2C1=O)NC1CCS(=O)(=O)C1 (centres undefined)	1	-2	0	2	0
Cc1nc(C)c(-c2ccc(SCC(=O)Nc3cccc(F)c3)nn2)s1	10	-32*	2	7	-1
CCC(=O)N1CCc2cc(S(=O)(=O)NCCC(=O)N3CCN(c4cccc(C)c4)C(C)C3)ccc21 (centres undefined)	11	-40*	-7	2	0
CCc1cccc(NC(=O)CN(c2ccc(C)cc2)S(=O)(=O)c2cccs2)c1	12	10	-2	10	0
Cc1nc(-c2ccc(Cl)cc2)sc1CCNC(=O)C(=O)Nc1ccccc1C#N	8	-10	-2	1	0
CC1Sc2ccc(S(=O)(=O)N3CCC(C(=O)NCC(C)c4ccccc4)CC3)cc2NC1=O (centres undefined)	2	-76*	-22	-8	0
SMILES	D1 ag	D1 antag	D1 PAM	TRHR enhancer	TRHR ag
CN(C)S(=O)(=O)c1ccc2nc(NC(=O)c3cccnc3)sc2c1	2	5	-2	-5	0
COc1ccc(NC(=O)CSc2ncc3c(n2)-c2cc(Cl)ccc2N(Cc2ccccc2F)S3(=O)=O)cc1	2	-4	1	-3	0
CCOc1ccc(S(=O)(=O)Nc2cccc(-c3ccc(OCC)nn3)c2)cc1	5	-10	-3	1	-1
O=C(C[n+]1cccc(CNC(=O)c2ccc(OC(F)F)cc2)c1)Nc1ccc(SC(F)F)cc1	0	-10	-9	0	1
CCCCN(C)CCNC(=O)c1cc(-c2ccc(Cl)s2)nc2ccccc12	30	-16	0	10	1
CCOc1ccc(S(=O)(=O)c2cn(Cc3ccccc3C)c3ccc(OC)cc3c2=O)cc1	15	33	1	-1	4
COc1ccc(C2c3c(oc4cc(C)cc(C)c4c3=O)C(=O)N2Cc2ccco2)cc1OC (centres undefined)	0	5	-1	-3	0
O=C(NCCc1csc(-c2ccc(F)cc2)n1)c1cccc(F)c1	7	-55*	-4	0	0
CC(C)(C)c1ccc(-c2nc(C#N)c(NCCCn3ccnc3)o2)cc1	36*	-5	-5	3	0
Nc1sc2c([n+]1CCCS(=O)(=O)[O-])CCCC2	4	-31*	-4	6	-2
O=C(C1=C(O)C(=O)N(CC2CCCO2)C1c1cccnc1)c1ccco1 (centres undefined)	0	-30*	-2	22	0
Nc1cccc(-c2nc3ccc(C(=O)c4ccccc4)cc3[nH]2)c1	1	-31*	-4	-3	1
CN(C)S(=O)(=O)c1cc(NC(=O)Cn2ccsc2=N)ccc1Cl	1	-30*	-3	-5	0
CCCS(=O)(=O)Nc1cc(-c2cn3ccc(C)cc3n2)ccc1C	0	3	59*	1	-3
Cc1ccc(NS(=O)(=O)c2cc(Br)cnc2N)c(Cl)c1	8	6	-5	-1	-1
CCOCCCNC(=O)C1CCCN(c2ncnc3onc(C)c23)C1 (centres undefined)	9	-20	1	5	2
O=C(NCCCN1CCOCC1)c1ccc2c(c1)N(Cc1cccc(Cl)c1)C(=O)c1ccccc1S2	16	-21	-1	2	1
COc1ccc(CC(=O)Oc2ccccc2C)cc1	7	-1	-5	0	-2
CCOC(=O)C1CCN(C(=O)CS(=O)(=O)Cc2nc(-c3ccccc3Cl)oc2C)CC1	9	-40*	-10	5	-1
O=C(c1cccs1)N1CCN(c2nc3ccccc3s2)CC1	6	-37*	-3	-4	1
CCOc1ccc(Sc2cc(C(=O)NC(C)c3ccccc3)c3ccccc3n2)cc1 (centres undefined)	-3	-30*	-3	-6	1
COc1ccc(CNC(=O)COc2ccc(C(=O)c3ccc(F)cc3)cc2)cc1	10	-30*	-1	-6	0
CCN1CCN(c2cc(C)c3cc(NC(=O)/C=C/c4cccc(Cl)c4)ccc3n2)CC1	10	-36*	-1	4	0
COc1cccc(-c2nc3c(c(=O)[nH]c(=O)n3Cc3ccccc3)n2CCO)c1OC(F)F	5	-43*	-3	7	-1

Bioassay records deposited in PubChem by National Center for Advancing Translational Sciences (NCATS).
